# This is a sample that favours compounds with a hit; in the whole collection about 22% have one here.
# CYP2C19 activ: activators of human cytochrome P450 2C19; P33261; AID 1025; 96,000 tested, under 10 active; recombinant CYP2C19, luciferin-H EGE luminescence; hits give high values; 0 = fully inhibited enzyme, 1 = untreated enzyme; activation factor at 5 µM;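 active = activation factor of at least 2 at 5 µM in the primary screen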;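 note: 0 = wells with 2.5 mM tranylcypromine and 1 = vehicle-only wells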
# Target sequence (P33261 whole entry, looked up): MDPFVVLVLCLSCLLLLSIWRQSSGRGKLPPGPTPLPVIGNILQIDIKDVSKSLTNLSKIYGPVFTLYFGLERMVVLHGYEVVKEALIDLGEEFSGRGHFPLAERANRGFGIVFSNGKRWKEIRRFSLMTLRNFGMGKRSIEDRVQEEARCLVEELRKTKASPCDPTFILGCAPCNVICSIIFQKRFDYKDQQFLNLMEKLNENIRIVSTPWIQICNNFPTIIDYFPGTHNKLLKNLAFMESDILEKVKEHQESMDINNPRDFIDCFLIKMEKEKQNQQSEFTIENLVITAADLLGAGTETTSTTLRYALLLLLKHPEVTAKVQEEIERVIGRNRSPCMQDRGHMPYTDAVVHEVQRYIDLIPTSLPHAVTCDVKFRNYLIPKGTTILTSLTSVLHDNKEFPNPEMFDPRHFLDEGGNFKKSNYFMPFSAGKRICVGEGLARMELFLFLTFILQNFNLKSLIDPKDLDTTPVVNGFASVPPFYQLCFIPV
# CYP2C9 inh: inhibitors of human CYP2C9; CYP2C9 Supersomes, luciferin-H conversion, luminescence; 20% of 96,000 active; AID 777; P11712; inhibition, % at 5 µM;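 active = blocking of liver enzyme CYP2C9 beyond about 50% at 5 µM, limit read from the data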
# CYP2C19 inhib: blocks human cytochrome P450 2C19; P33261; 21% of 96,000 active; CYP2C19 Supersomes, luciferin-H EGE luminescence, 30 min; inhibition, % at 5 µM;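 active = CYP2C19 inhibition above a set limit at 5 µM in the primary screen, cut at about 50% in these data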;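 note: plate controls were negative control wells for no effect and 2.5 mM tranylcypromine positive control for full effect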
# E-sel TNF inh: TNF alpha driven E-selectin expression inhibition | 0.71% of 120,000 active | AID 1246 | HUVEC TNFa-induced E-selectin immunofluorescence, high content | inhibition, % at 2 µM;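 active = inhibition above the batch mean plus 3 SD, and confirmed as a hit on visual image review, cut at about 43% in these data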;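 note: 0% = TNF-stimulated DMSO wells and 100% = unstimulated control wells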
# F-actin modifier: modifiers of cytoskeleton assembly | HUVEC TNFa F-actin phalloidin imaging, high content | inhibition, % at 2 µM | 0.18% of 91,000 active;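 active = inhibition above the batch mean plus 3 SD and confirmed as a hit by visual image inspection, cut at about 30% in these data, passing the limit was not always enough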
# CYP2C9 act: CYP2C9 (human) activation | P11712 | recombinant CYP2C9, luciferin-H conversion, luminescence; hits give high values; factor 1 = untreated enzyme, 0 = blocked | activation factor at 5 µM | 1.4% of 96,000 active | AID 1024;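 active = activation factor of 2 or more for CYP2C9 at a 5 µM dose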;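 note: 0 = sulfaphenazole-blocked wells and 1 = vehicle-only wells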
# * marks the source's active call; other numbers are inactive results; ? = inconclusive; nt = no result shown.
SMILES,CYP2C19 activ,CYP2C9 inh,CYP2C19 inhib,E-sel TNF inh,F-actin modifier,CYP2C9 act
CCCn1c(SCC(=O)Nc2ccc(OC)cc2)nnc1-c1ccncc1,0.8,32,24,12,-8,0.7
CCOC(=O)C1CCCN(C/C=C/c2ccccc2[N+](=O)[O-])C1 (stereo not drawn),0.5,11,48,-9,10,0.9
COc1cc(CC(=O)OCC(=O)Nc2cc([N+](=O)[O-])ccc2F)cc(OC)c1OC,nt,nt,nt,1,nt,nt
C=CCn1c(SCC(=O)Nc2c(C)cccc2C)nnc1-c1ccncc1,0.3,24,72*,23,-5,0.8
COc1ccc(-c2nn3c(-c4ccncc4)nnc3s2)cc1OC,nt,nt,nt,-6,16,nt
Cc1cc(-c2ccccc2C(=O)NCc2ccccc2)on1,0.5,10,46,-2,nt,0.9
COc1ccccc1/C=N/Nc1nccnc1Cl,0.5,47,51*,-6,26,0.5
O=C(NCCCO)c1ccc2[nH]c3ccccc3c2c1,0.4,32,64*,-41,nt,0.7
C#CCOc1ccc(Cl)cc1/C=N/O,0.5,45,51*,35,10,0.6
COC(=O)c1ccccc1NS(=O)(=O)c1cn(C)c(=O)n(C)c1=O,0.9,8,9,nt,4,0.9
O=C(O)C1CCCN1S(=O)(=O)c1cc(Cl)ccc1Cl (stereo not drawn),0.9,-116,5,1,-5,2.2*
O=C(NCc1ccc2c(c1)OCO2)C1CCN(S(=O)(=O)c2cccs2)CC1,0.9,30,9,28,7,0.7
COc1cc(OC)cc(C(=O)N2CCC(n3c(C)nc4cc(F)ccc43)CC2)c1,0.9,67*,15,-5,12,0.3
Cc1c(Cl)cccc1N1C(=O)C2ON(c3ccccc3)C(c3cccnc3)C2C1=O (stereo not drawn),0.4,42,56*,nt,-11,0.6
O=C(CCn1c(=S)oc2ccccc21)Nc1ccc2c(c1)OCCO2,0.8,-10,18,-11,nt,1.1
Cc1nc(-c2ccccc2)sc1-c1n[nH]c(=S)n1C,0.9,15,9,-30,-23,0.8
O=C(c1ccccc1[N+](=O)[O-])N1CCCN(C(=O)c2ccccc2[N+](=O)[O-])CC1,nt,nt,nt,11,nt,nt
NC(=O)NC(=O)CSc1nc(C2CCCCC2)n(-c2ccccc2)n1,nt,nt,nt,-9,nt,nt
CC(C)C(C(=O)NCC1CCCO1)N(Cc1cccs1)C(=O)CNS(=O)(=O)c1ccccc1 (stereo not drawn),nt,nt,nt,-13,nt,nt
CNCC/C=C1/c2ccccc2CSc2ccccc21,nt,nt,nt,9,-2,nt
CS(=O)(=O)N(CC(=O)NCCSc1ccccc1)c1ccc2c(c1)OCO2,0.2,64*,76*,15,3,0.4
O=C(Nc1ccc(F)cc1)N1CCN2C(=O)c3ccccc3C12c1ccccc1 (stereo not drawn),0.5,50,51*,29,16,0.5
Cc1cccc(OCC(=O)Nc2nc3ccc([N+](=O)[O-])cc3s2)c1C,1.1,-34,-10,18,6,1.3
c1nnc(NC2=NCCCCC2)s1,0.9,6,11,-16,-2,0.9
O=C(Cn1c(C(F)(F)F)nc2ccccc21)c1ccc(Cl)cc1,0,44,100*,-109,-16,0.6
SMILES,CYP2C19 activ,CYP2C9 inh,CYP2C19 inhib,E-sel TNF inh,F-actin modifier,CYP2C9 act
O=C(Nc1ccc2c(c1)OCCO2)c1ccccc1F,1,-4,4,4,11,1
CC(=O)Nc1ccc(OCC(O)CN2CCN(c3ccc(C)c(Cl)c3)CC2)cc1 (stereo not drawn),0.3,73*,68*,-14,11,0.3
O=C(Cn1ncc2c1-c1ccccc1OC2)Nc1ccc(Cl)cn1,1,50,3,nt,0,0.5
CC(C)SC1=NC(C)(C)C=C(/C=C/c2c(Cl)cccc2Cl)N1,0.2,70*,78*,6,-17,0.3
COc1ccc(NC(=O)c2cccc(F)c2)cc1Cl,0.5,2,49,-9,-20,1
COc1ccc(C(=O)NCCC(C)C)cc1S(=O)(=O)N1CCOCC1,0.8,30,17,-21,14,0.7
COc1ccc(CCN2C(=O)CC(C(N)=O)SC2=Nc2ccccc2)cc1OC (stereo not drawn),0.3,19,68*,0,2,0.8
C=CCOc1c(Br)cc(CNn2nnnc2N)cc1OC,0.3,32,70*,?,2,0.7

# Compound activity: PubChem BioAssay, several laboratories
